Experimental data reported in ChEMBL document CHEMBL4513216, “Probing the Open Global Health Chemical Diversity Library for Multistage-Active Starting Points for Next-Generation Antimalarials” (ACS Infect Dis, 2020).
Screen size: about 69,000 compounds; about 8,600 (12%) showed an effect of 50% or more. For the sample, strong results were picked, then their nearest neighbours and some compounds at random.

Test system: Plasmodium berghei
Test: Screen against P. berghei liver stage (PbLuc), transformed with Luciferase, at 10uM
Type: functional, HepG2
Details: tested at 10 uM

SMILES | INHIBITION [%]
CC(OCC(F)(F)F)C(=O)N1CCCC1 (stereo not drawn) | -1.37
O=C(NCc1cnc2n1CCN(Cc1nccs1)CC2)C1CCC1 | 30.3
CCC(CN1CCCC1)NC(=O)C1(c2cccc(F)c2)CC1 (stereo not drawn) | 53.65
c1ccc(O[C@H]2CO[C@@]3(CCCN(Cc4nccs4)C3)C2)nc1 | 49.7
Cc1occc1C(=O)Nc1ccnc(OC2CCOC2)c1 (stereo not drawn) | 7.84
O=c1[nH]ncn1-c1cccc(C(F)(F)F)c1 | 42.1
O=C(NC1CCCC1)c1ccnc(C2CCNCC2)c1 | -11.3
Cc1ccc(-c2nc(CSCCC(=O)NC(N)=O)co2)c(C)c1 | 87.4
CCn1nc(C)c2nc(C(C)C)nc(NCC(C)O)c21 (stereo not drawn) | -3.11
c1ccc2sc(N3CCCC(Cn4cncn4)C3)nc2c1 (stereo not drawn) | 54.5
c1ccc2oc(N3CCCCC3Cn3cncn3)nc2c1 (stereo not drawn) | 55.5
O=C(CCn1cnnn1)N1CCCC(CO)(CCc2ccccc2)C1 (stereo not drawn) | 39.8
O=C(Nc1cccc2c1CCCC2)c1cccc(CN2CC[C@H](O)C2)c1 | 37.6
Cc1cnc(CN2CCC(N(C)Cc3nnc(C)n3C)C2)cn1 (stereo not drawn) | 62.3
O=C1CO[C@@H]2CN(C3CCOCC3)C[C@H]2N1Cc1cccc(F)c1 | 25.2
CCc1nnc2n1CCN(C(C(=O)N(CC)CC)c1ccccc1)C2 (stereo not drawn) | 19.4
CCc1cnc(N2CCc3cc(C(=O)NC)c(N(C)C)nc3CC2)nc1 | 81
CCn1cc(C(=O)N2CCCC(c3[nH]ncc3S(C)(=O)=O)C2)cn1 (stereo not drawn) | 16.9
CNc1nc2c(c(C(=O)N3CCCC3)n1)CN(Cc1ccco1)CC2 | 17.2
CC(C)CNS(=O)(=O)c1ccc(C(=O)N(C)CCc2cn[nH]c2)cc1 | -12.4
CN1C(=O)CC(C(=O)O)C12CCN(Cc1ccc(Cl)c(Cl)c1)CC2 (stereo not drawn) | 5.46
Cn1cnnc1C1CCCN(C(=O)c2ccccn2)C1 (stereo not drawn) | 13.6
CN1CCN(C(=O)c2ccc(Cn3cc(Br)cn3)cc2)CC1 | 30.7
O=C(NCCCn1ccnc1)N1CCN(c2cccs2)CC1 | 12.2
CN(C)C(=O)c1cn2cc(-c3ccccc3Cl)n(CC3CC3)c(=O)c2n1 | -0.273
CC(C)CCN1CCc2[nH]nc(C(=O)N3CC=CC3)c2C1 | 50.3

SMILES | INHIBITION [%]
C1CCN(CCOC2CCNCC2)CC1 | 3.63
O=C(CCn1ccc2ccccc21)N1CCC(Nc2cccnc2)CC1 | -22.4
CCC1c2cccn2CCN1C(=O)c1ccno1 (stereo not drawn) | -48.4
CO[C@@H]1CC[C@H]2[C@H]1OCCN2CC1CC1 | 23.6
O=C(Cc1cn2ccsc2n1)N(Cc1ccco1)CC1CCCO1 (stereo not drawn) | 7.21
COc1ccc(CCNC(=O)C2CCC(Cn3cnnn3)CC2)cc1 (stereo not drawn) | 22.9
c1ccc2oc(CCCN3CCCC3Cn3cncn3)nc2c1 (stereo not drawn) | 30.8
COc1cccc(OCCCc2cncc(C(N)=O)c2)c1 | -10.3
Cc1cc(C)n(Cc2ccc(-c3noc(C(=O)NC[C@@H](C)O)n3)cc2)n1 | -4.28
Cc1ccc(C)c(CSc2nnc([C@@H](N)C(C)C)o2)c1 | 34.5
O=C(CCNc1ncccn1)N1CCCN(c2nccs2)CC1 | 33.7
O=C(Nc1ccc2c(c1)OCO2)c1ccc(N2CCCC2)nn1 | 43.8
O=C(O)CNC(=O)Cc1csc(-c2cccc(Cl)c2)n1 | 44.9
CC(=O)N1CCN(C(=O)CCNc2snc(Cl)c2C#N)CC1 | -27
CS(=O)(=O)N[C@@H]1COC[C@@H]2CN(Cc3ccoc3)C[C@@H]21 | 15.4
Cc1ccc2nc(CN3CCN(C4CCCCC4)C(=O)C3)cc(O)c2c1 | -46.2
CC1CN(C)CCN1C(=O)c1cnc2c(cnn2C2CCCC2)c1 (stereo not drawn) | 31.2
Cc1cnc(CN(Cc2cccc(O)c2)CC2CC2)cn1 | 65.9
CC(=O)NCCNC(=O)c1ccc(C)c(-n2cccc2)c1 | 10.7
CC(C)OCCCN(CC(=O)N1CCNCC1)C(=O)c1cccc(Cl)c1 | 25.9
COCCN1C(=O)CCC12CCCN(Cc1nccs1)CC2 (stereo not drawn) | 48.6
CC(C)c1cc(C2CCN(C(=O)Cn3nc4ccccc4n3)CC2)[nH]n1 | 53.2
CC(C)c1ncc(Cl)c(C(=O)N2CCN(C3CC3)CC2)n1 | 40.7
CCc1nccn1C1CCCN(C(=O)Cc2cn3ccsc3n2)C1 (stereo not drawn) | -23.9
Cc1cn2c(n1)CCC(NC(=O)c1nc(C)ncc1Cl)C2 (stereo not drawn) | 30.3
CC(C)c1ncc(CN2CCC(CO)C2)cn1 (stereo not drawn) | 8.72

SMILES | INHIBITION [%]
OC1(Cn2ccc3ncccc32)CCN(Cc2cccnc2)CC1 | 35.2
COc1ccccc1CN1CCC(c2nn(CCN)c3nccnc23)C1 (stereo not drawn) | 52
Fc1cccc(CN2CCC(c3n[nH]c4ncccc34)CC2)c1F | 42.6
Cc1ncoc1C(=O)N1CC[C@@]2(C[C@H](NS(C)(=O)=O)CCO2)C1 | 35.7
COCCN1C[C@@H]2CN(Cc3ccoc3)CCC[C@]2(C(=O)O)C1 | -9.02
N#Cc1ccc(C(=O)N2CC[C@H]3[C@H]2CCN3CC2CC2)cc1 | 27.2
OCC1(NCc2cccc(-n3cccn3)c2)CCOCC1 | 43.4
O[C@H]1CCN(CCCOc2ccccc2F)C[C@@]12CCCO2 | 33.85
CCc1n[nH]c(C2CN(C(=O)c3ncoc3CC)CCO2)n1 (stereo not drawn) | -19.9
O=C(c1ccncc1)N1CCC(c2nc(O)cc(-c3cccnc3)n2)C1 (stereo not drawn) | 48.9
CC(=O)N(C)Cc1ccccc1NC(=O)N(C)CCc1cccs1 | 52.3
CCSc1cc(C(=O)NC2CCN(C(=O)c3ccccc3)CC2)ccn1 | 33.4
CC(C)c1nn(C)c(N(C)C)c1CNCc1ccc(CO)c(F)c1 | 23.7
CN1CCOC(CN(C(=O)CCc2ccco2)c2nccs2)C1 (stereo not drawn) | 43.3
Cc1csc(Nc2cc(C3CN(C(C)C)C3)nc(C)n2)n1 | 37.8
COc1ccc(CC(C)(O)CNC(=O)Cc2ccc(F)cc2)cc1 (stereo not drawn) | 77.6
Cc1nc(C(Cc2ccsc2)NC(=O)CN2CCOCC2)sc1C (stereo not drawn) | 30.45
O=C(NCCC(=O)N1CCCc2ccccc21)c1cc(F)cc(F)c1 | -19.9
Cc1nc(N2CCN(C)CC2)ncc1C(=O)N1C[C@@H](C)[C@@](C)(O)C1 | 34.9
OC1CCN(c2ccnc(NCCN3CCc4ccccc4C3)n2)C1 (stereo not drawn) | 8.38
O=C(c1cscn1)N1CC[C@@H]2[C@@H]1CCN2CC1CCOC1 (stereo partly drawn) | 49.4
Cn1ccc2c(-c3cc(N4CCOCC4)ncn3)ccnc21 | -3.96
Fc1ccc(CN2C[C@@H](OCc3ccccn3)[C@H]3COC[C@H]32)cc1 | 43.9
O=C(c1cnccn1)N1CCN2C[C@H](OCc3ccccn3)C[C@H]2C1 | -0.182
CC(=O)N1CC2(CCCCN2Cc2ccc(Cl)cc2)Cc2ccccc21 (stereo not drawn) | 59
Cc1nnsc1CNC(=O)CSCc1ccccc1Cl | 10.8

SMILES | INHIBITION [%]
Cc1cc(CN2C[C@@H](N3CCN(C)CC3)[C@H]3OCCC[C@H]32)oc1C | -30
CS(=O)(=O)c1ccc(C(=O)N2CCCC(n3cncn3)C2)o1 (stereo not drawn) | 21.8
COc1cccc(-c2nnn(C3CCN(CC(F)(F)F)C3=O)n2)c1 (stereo not drawn) | -73.4
CCCN(CC(=O)N1CCNCC1)C(=O)c1cccc(Cl)c1 | 13.5
CCN1CCCC1CN(Cc1ccoc1)CC1CCN(CCOC)CC1 (stereo not drawn) | 53.7
CCn1nc2c(cc1=O)CN(CCCN1CCCC1=O)CC2 | 16.8
O=C(N1CCOCC1)N1CCC2(CC1)CN(c1ccccn1)CCO2 | 67.2
CCCOC1CCCN(C(=O)c2csc(S(N)(=O)=O)c2)C1 (stereo not drawn) | 0.991
CC(OCC1CC1)C(=O)NCCC(=O)Nc1ccccn1 (stereo not drawn) | 1.74
O=C(N1CCCC1)N1Cc2nccn2CC(CN2CCCC2)C1 (stereo not drawn) | 42.6
Cc1cccc(OCC(O)CN2CCN(c3nccs3)CC2)c1 (stereo not drawn) | 77.4
Cc1ccc(O[C@@H]2C[C@H]3CN(C(=O)Cc4ccccn4)CCN3C2)cc1 | 84.7
CN1CCC2(CC1)CC(NC(=O)c1csnn1)c1ccccc1O2 (stereo not drawn) | 59.3
Cc1cc(N(C)CCCn2cccn2)nc(N)n1 | 75.2
O=C(CN1CCCC1Cn1cncn1)NCC1(c2ccccc2)CC1 (stereo not drawn) | 89.1
CN1CCC(N2CCC(C(=O)N(C)C)CC2)CC1 | 28.5
Cc1nc(CN(C)CC(c2cccs2)N2CCOCC2)no1 (stereo not drawn) | 15.3
O=C(Nc1ccccc1)N1C2CCC(O)(CC2)C1CO (stereo not drawn) | 44.9
Cc1ccc(CNC(=O)CN2CCN(CCO)CC2)s1 | 5.64
Cc1noc2nc(C3CCCN(Cc4ccncc4)C3)cc(C(F)F)c12 (stereo not drawn) | 34
COc1ccc(-c2cnc3n2CCNC32CCN(S(C)(=O)=O)CC2)cc1 | 57.1
CCCN1C[C@@H]2CC[C@H]1CN(Cc1ccc(-n3cccn3)cc1)C2 | 49.5
COc1ccnc(CNc2cc(C3CC3)ncn2)c1 | -47.2
CCC(C)N(Cc1sccc1C)C(=O)c1cc(N)ccn1 (stereo not drawn) | 43.9
Cc1nnsc1C(=O)N1CCCC(n2nnc3cc(F)ccc32)C1 (stereo not drawn) | 52
